Measurements from PubChem BioAssay AID1159580 (chemical genetic matrix, 2015).
“And” between values parts separate entries of the source, which are not always exact repeats. Identical values can stand only once. The campaign covered roughly 5,500 compounds. About 2,000 (36%) were called active. Another 18% or so got no clear call; they are omitted. No stated cut-off is given here; in the data, active means normalized growth mostly below about 0.91 (no sharp cut-off); inconclusive means no clear call, values can overlap the other calls; inactive means mostly above about 0.92. This is one part of the list.

Assay: chemical genetic growth profiling, strain panel (AID 1159580);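 further: tested at 20 µM; growth read once vehicle control cultures reached saturation at 30 °C; 1 = growth at the plate median or of vehicle wells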
Details: S. cerevisiae deletion strains, growth OD

Measured: normalized growth

O=C(O)c1cc2cc(F)ccc2[nH]1
inactive: locus YAL013W, strain DEP1, stronger effect = lower value 1 | locus YAL021C, strain ccr4, stronger effect = lower value 0.961 | locus YAL026C, strain drs2, stronger effect = lower value 0.992 | locus YAL030W, strain snc1, stronger effect = lower value 0.998 | locus YAL040C, strain CLN3, stronger effect = lower value 0.969 | locus YBL061C, strain skt5, stronger effect = lower value 0.99 | locus YBR009C, strain hhf1, stronger effect = lower value 1.01 | locus YBR021W, strain FUR4, stronger effect = lower value 0.99 | locus YBR023C, strain chs3, stronger effect = lower value 0.996 | locus YBR171W, strain sec66, stronger effect = lower value 0.97 | locus YBR229C, strain ROT2, stronger effect = lower value 0.982 | locus YBR231C, strain swc5, stronger effect = lower value 0.991 | locus YBR279W, strain paf1, stronger effect = lower value 0.976 | locus YCL011C, strain gbp2, stronger effect = lower value 0.975 | locus YCL016C, strain dcc1, stronger effect = lower value 0.994 | locus YCL029C, strain bik1, stronger effect = lower value 1.02 | locus YCL061C, strain MRC1 (second series), stronger effect = lower value 0.99 | locus YCL061C, strain MRC1, stronger effect = lower value 0.971 | locus YCL069W, strain vba3, stronger effect = lower value 0.975 | locus YCR088W, strain abp1, stronger effect = lower value 0.971 | locus YDL005C, strain med2, stronger effect = lower value 0.97 | locus YDL035C, strain GPR1, stronger effect = lower value 1.02 | locus YDL040C, strain nat1, stronger effect = lower value 0.979 | locus YDL074C, strain BRE1, stronger effect = lower value 1.03 | locus YDL101C, strain DUN1, stronger effect = lower value 1.02 | locus YDL134C, strain PPH21, stronger effect = lower value 1.01 | locus YDL185W, strain tfp1, stronger effect = lower value 1.01 | locus YDL192W, strain arf1, stronger effect = lower value 1.02 | locus YDR001C, strain nth1, stronger effect = lower value 0.978 | locus YDR069C, strain doa4, stronger effect = lower value 1 | locus YDR101C, strain arx1, stronger effect = lower value 1.01 | locus YDR137W, strain rgp1, stronger effect = lower value 0.968 | locus YDR150W, strain NUM1, stronger effect = lower value 1.01 | locus YDR159W, strain sac3, stronger effect = lower value 0.995 | locus YDR162C, strain NBP2, stronger effect = lower value 1.02 | locus YDR195W, strain ref2 0.966 | locus YDR297W, strain sur2, stronger effect = lower value 0.975 | locus YDR318W, strain mcm21, stronger effect = lower value 1.02 | locus YDR334W, strain swr1, stronger effect = lower value 0.945 | locus YDR335W, strain msn5, stronger effect = lower value 0.99 | locus YDR388W, stronger effect = lower value 1.01 | locus YDR392W, strain spt3, stronger effect = lower value 0.933 | locus YDR502C, strain sam2, stronger effect = lower value 1.02 | locus YEL003W, strain gim4, stronger effect = lower value 0.978 | locus YEL037C, strain rad23, stronger effect = lower value 0.981 | locus YEL061C, strain CIN8 (second series), stronger effect = lower value 0.979 | locus YEL061C, strain CIN8, stronger effect = lower value 1.01 | locus YER002W, strain NOP16, stronger effect = lower value 0.966 | locus YER015W, strain faa2, stronger effect = lower value 0.981 | locus YER016W, strain bim1, stronger effect = lower value 0.994 | locus YER110C, stronger effect = lower value 1.02 | locus YER111C, strain swi4, stronger effect = lower value 1.01 | locus YER155C, strain BEM2 (second series), stronger effect = lower value 0.993 | locus YER155C, strain BEM2, stronger effect = lower value 1 | locus YER167W, strain BCK2, stronger effect = lower value 1.01 | locus YFR010W, strain ubp6, stronger effect = lower value 0.978 | locus YGL078C, strain dbp3, stronger effect = lower value 1.01 | locus YGL086W, strain mad1, stronger effect = lower value 1.02 | locus YGL167C, strain pmr1, stronger effect = lower value 0.982 | locus YGL173C, strain kem1, stronger effect = lower value 0.987 | locus YGL227W, strain vid30, stronger effect = lower value 0.989 | locus YGL240W, strain doc1, stronger effect = lower value 1.01 | locus YGL248W, strain PDE1, stronger effect = lower value 1.01 | locus YGL253W, strain hxk2, stronger effect = lower value 1 | locus YGR078C, strain PAC10, stronger effect = lower value 0.984 | locus YGR135W, strain pre9, stronger effect = lower value 1.02 | locus YGR229C, strain SMI1, stronger effect = lower value 1.01 | locus YGR252W, strain gcn5, stronger effect = lower value 1.03 | locus YHR013C, strain ard1, stronger effect = lower value 0.99 | locus YHR027C, strain rpn1, stronger effect = lower value 0.977 | locus YHR030C, strain SLT2, stronger effect = lower value 1.01 and 1.02 | locus YHR079C, strain IRE1 (second series), stronger effect = lower value 1.02 | locus YHR079C, strain IRE1, stronger effect = lower value 0.988 | locus YHR094C, strain hxt1, stronger effect = lower value 1.02 | locus YHR129C, strain ARP1, stronger effect = lower value 1 | locus YHR142W, strain chs7, stronger effect = lower value 0.949 | locus YHR200W, strain rpn10, stronger effect = lower value 1.03 | locus YIL066C, strain RNR3, stronger effect = lower value 1.01 | locus YIL073C, strain SPO22, stronger effect = lower value 1.09 | locus YIL125W, strain kgd1, stronger effect = lower value 1.01 | locus YIR030C, strain dcg1, stronger effect = lower value 1.02 | locus YJL092W, strain hpr5, stronger effect = lower value 0.968 | locus YJL095W, strain BCK1 (second series), stronger effect = lower value 0.987 | locus YJL095W, strain BCK1, stronger effect = lower value 1.01 and 0.997 | locus YJL115W, strain asf1, stronger effect = lower value 0.962 | locus YJL129C, strain trk1, stronger effect = lower value 0.979 | locus YJL134W, strain LCB3, stronger effect = lower value 1.01 | locus YJL154C, strain vps35, stronger effect = lower value 0.967 | locus YJL164C, strain tpk1, stronger effect = lower value 0.972 | locus YJL166W, strain qcr8, stronger effect = lower value 1 | locus YJL168C, strain set2, stronger effect = lower value 1.02 | locus YJL187C, strain SWE1 (second series), stronger effect = lower value 1.01 | locus YJL187C, strain SWE1, stronger effect = lower value 0.981 | locus YJR043C, strain POL32, stronger effect = lower value 1.01 | locus YJR066W, strain TOR1, stronger effect = lower value 0.93
